Data: PubChem BioAssay AID504467 (National Center for Advancing Translational Sciences (NCATS), 2011)
The campaign covered roughly 330,000 compounds. About 7,700 (2.3%) were called active. Another 26% or so got no clear call; they are omitted. The sample holds actives, similar compounds and a random draw of the others, so the mix is not that of the screen. Values without a mark were called inactive. Calls come from the whole dose curve; as a rule, active = well fitted inhibition curve with a large enough effect; inconclusive = small, poorly fitted or top-dose-only effect, or effect the other way; inactive = flat fitted curve, though single readings scatter.

Assay: qHTS screen for small molecules that inhibit ELG1-dependent DNA repair in human embryonic kidney (HEK293T) cells expressing luciferase-tagged ELG1; note: nearly all actives have a fitted effect of over 55% in size
Settings: HEK293T ELG1-luciferase reporter, luminescence, 16 h, DNA damage induced by 5-fluorouridine; series mostly up to 46.1 µM; activity change, negative = inhibition: at the top concentration
How it was run: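 5-Fluorouridine DNA damage + compound/DMSO, 2,000 cells/well, 16 h, 37 °C/5% CO2. ONE-Glo, 30 min RT, luminescence. Readout = decrease in reporter signal.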
% is set by controls: 0 for no effect and ±100 for the full control effect; potency is the fitted concentration of half-maximal effect.

Row | Compound | activity change, negative = inhibition [%] | Potency
1 | O=C(c1cccs1)N(Cc1cc2ccccc2[nH]c1=O)CC1CCCO1 (configuration not stated) | 18.7 | –
2 | CSc1nc(C)cc(SC(C(C)=O)C(=O)Nc2ccccc2)n1 (configuration not stated) | 4.04 | –
3 | Cn1c(=O)c2sccc2n(Cc2ccc(Br)cc2)c1=O | 16.2 | –
4 | O=C(NCCc1c[nH]c2ccccc12)C1CCN(Cc2ccc(Br)cc2)CC1 | -14 | –
5 | CCNC(=O)NC(=O)C(C)OC(=O)c1cc(S(=O)(=O)N2CCCCCC2)ccc1OC (configuration not stated) | – | 23.1 µM (active)
6 | CCOc1ccccc1-c1cc(C(=O)N/N=C(\C)c2cccnc2)c2ccccc2n1 | -12.8 | –
7 | C/C(N)=C(/C#N)C(=O)COC(=O)c1cc(-c2cccc(Br)c2)nc2ccccc12 | – | 11.6 µM (active)
8 | O=C(Nc1cccc(Cl)c1N1CCOCC1)c1cccnc1 | -3.8 | –
9 | CCN(c1ccccc1)S(=O)(=O)c1ccc(C(=O)Nc2nccs2)cc1 | -19.3 | –
10 | OC(CNCCc1ccc(Cl)cc1Cl)COc1ccccc1 (configuration not stated) | -0.165 | –
11 | COc1ccccc1N1CCN(C(=O)c2ccc(S(=O)(=O)N3CCCCC3)cc2)CC1 | -21.4 | –
12 | CC(=O)c1ccc(S(=O)(=O)N2CCN(C(=O)/C=C/c3ccc4ccccc4n3)CC2)cc1 | – | 20.6 µM (active)
13 | Cc1cc(C)n2nc(C(=O)N3CCN(Cc4ccc5c(c4)OCO5)CC3)nc2n1 | -5.43 | –
14 | Cc1cccc(N(Cc2ccccc2)C(=O)c2cc(S(=O)(=O)N3CCOCC3)ccc2F)c1 | -24.2 | –
15 | C[C@H](CO)N1C[C@H](C)[C@@H](CN(C)S(=O)(=O)c2ccc(F)cc2)Oc2c(NC(=O)Nc3ccccc3)cccc2C1=O | -18.3 | –
16 | CC(C)n1ncc2c(C(=O)NCc3ccccc3CN(C)C)cc(C3CC3)nc21 | -11.2 | –
17 | O=C(c1ccc(S(=O)(=O)N2CCCC2)cc1)N1CCN(c2ccccc2F)CC1 | 13.3 | –
18 | O=C(O)C1CCN(c2ccc([N+](=O)[O-])cc2[N+](=O)[O-])CC1 | 18.3 | –
19 | CCc1ccc2[nH]c(=O)c(Cc3ccccc3)c(O)c2c1 | -6.81 | –
20 | Cc1ccc(-c2c[n+](CC(=O)Nc3ccccc3)c3n2CCC3)cc1 | -7.46 | –
21 | CCOC(=O)c1cccc(NC(=O)C2CCN(c3ncnc4c3nc3n4CCCCC3)CC2)c1 | – | 0.461 µM (active)
22 | COCCN(CCOC)C(=S)Nc1ccccc1Cl | 6.84 | –
23 | CN(C)C1=NC[C@H](Cc2ccccc2)N1CCc1ccc(F)cc1 | -5.08 | –
24 | Cc1ccc2nc(SCC(=O)Nc3cccc4ccccc34)nc(=O)n2c1 | 12.8 | –
25 | COCCOC(=O)c1[nH]c2c(c1C)C(=O)CC(c1ccc(OC)cc1)C2 (configuration not stated) | -3.68 | –
26 | CCC(C)n1c(-c2cc(OC)c(OC)c(OC)c2)nc2nc3ccccc3nc21 (configuration not stated) | – | 14.6 µM (active)

Row | Compound | activity change, negative = inhibition [%] | Potency
27 | COc1ccc(Cl)cc1NC(=O)CN(C)C(=O)c1cc(-c2cccs2)nn1-c1ccccc1 | -10.8 | –
28 | Cc1ccccc1NC(=O)CSc1nc2ccc(Nc3nc(N4CCOCC4)nc(N4CCOCC4)n3)cc2s1 | – | 1.3 µM (active)
29 | O=C(c1c(Cl)cccc1Cl)N1CCN(c2cccc3[nH]ccc23)CC1 | – | 18.3 µM (active)
30 | COc1ccccc1-n1cnc2cc(C(=O)NCC3CCCO3)ccc21 (configuration not stated) | 11.5 | –
31 | CCc1[nH]nc(C(=O)N2CCCC(CO)(Cc3ccc(F)cc3F)C2)c1C (configuration not stated) | 2.52 | –
32 | Cc1ccc(/C=C2/SC(=S)N(CCC(=O)NCCCN3CCOCC3)C2=O)cc1 | 3.39 | –
33 | O=C(CSc1nnc(-c2cccs2)n1-c1ccccc1)NCc1ccco1 | -7.53 | –
34 | COc1ccc(OC)c(CNC(=O)C2CCCN(c3nc4ccccc4o3)C2)c1 (configuration not stated) | -15.2 | –
35 | CN(C)C(=O)CCc1ccc2c3c([nH]c2c1)[C@]1(CCC2CCCC2)[C@@H](C(=O)N2CCOCC2)C[C@H](CC(=O)NCc2ccco2)C(=O)N1CC3 | 17.9 | –
36 | Cc1ccccc1CN1CCC(C(=O)Nc2ccc(Oc3cccnc3)cc2)CC1 | -15 | –
37 | COc1ccccc1NC(=O)Nc1nc(CC(=O)Nc2ccccc2F)cs1 | -29.7 | –
38 | Cc1cccc(OCC(=O)NC(=S)Nc2ccccc2N2CCOCC2)c1 | -5.56 | –
39 | CCc1ccc(NC(=O)CSc2nnc(-c3cnccn3)n2Cc2ccco2)cc1 | -6.25 | –
40 | CCc1nc(Nc2ccc(NC(C)=O)cc2)c2oc3ccccc3c2n1 | -14.5 | –
41 | CC(C)c1nc(N2CCOCC2)c(C#N)c2c1COC(C)(C)C2 | -8.03 | –
42 | Nc1nc(NCc2ccccc2)n(-c2ccccc2)n1 | 3.41 | –
43 | Brc1ccc2c(c1)[C@H]1OCC[C@H]1[C@@H](c1cccs1)N2 | – | 20.6 µM (active)
44 | CCn1nc(C)c(NC(=O)/C=C/c2ccc(OC)c(COc3ccc(Br)cc3)c2)c1C | – | 6.51 µM (active)
45 | O=C(/C=C\c1cn(-c2ccccc2)nc1-c1cccs1)N1CCOCC1 | – | 16.4 µM (active)
46 | COc1ccc(-c2c(C)cc3oc(=O)cc(-c4ccccc4)c3c2C)cc1OC | -11.1 | –
47 | Cc1cc(C)c(S(=O)(=O)N2CCCC2CNC(=O)c2ccc3c(c2)OCO3)c(C)c1 (configuration not stated) | -14.4 | –
48 | Cc1ccc(S(=O)(=O)NC[C@H]2O[C@@H](n3cnc4c(N)ncnc43)[C@H](O)[C@@H]2O)s1 | 1.49 | –
49 | OCCCNc1nccc(-c2cc(Nc3cccc(Cl)c3)ncn2)n1 | – | 0.92 µM (active)
50 | CCCCCc1c(C)nc(N2CCN(Cc3ccc4c(c3)OCO4)CC2)[nH]c1=O | -15.9 | –
51 | Cc1ccc(NC(=O)c2cccc(S(=O)(=O)N3CCCc4ccccc43)c2)nc1 | – | 18.3 µM (active)
52 | Cc1cccc2cc(CN(Cc3cccs3)C(c3nnnn3C3CCCC3)C(C)C)c(=O)[nH]c12 (configuration not stated) | – | 11.6 µM (active)
